# Measurements reported in the supplement of paper PMC8975748.
# Structures can show the parent of a compound that is named as a salt. ± gives the standard deviation of the averaged measurements.
# Experiments:
# [1] = system: Saccharomyces cerevisiae BY4741 SeMeCo community; assay: mean cell size (pixel area) (pixels); higher = larger cells; conditions: 10 µM; 24 h; SM minimal medium
# Procedure, shortened: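 In this assay, mean cell pixel area per well was obtained from automated confocal images of paraformaldehyde-fixed yeast analysed in Harmony. The cells were a Saccharomyces cerevisiae BY4741 community with four plasmids, each complementing one auxotrophy and carrying a fluorescent marker, grown for 24 h in SM medium with drug at a final 10 µM in 384-well plates. Values are averaged across 3 replicates. Same SeMeCo high-content imaging drug screen: Selleck FDA-approved drugs at 10 µM, 24 h in SM medium, 384-well plates, 3 replicates.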
# [2] = system: Saccharomyces cerevisiae BY4741 SeMeCo community; assay: z-score of prototroph abundance vs DMSO median; higher = larger share of this subpopulation than in DMSO controls; conditions: 10 µM; 24 h; SM minimal medium; subpopulation (auxotrophy): Prototroph
# Procedure, shortened: (§1)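 Subpopulation abundance was reported as a z-score against the median of vehicle wells. The Saccharomyces cerevisiae BY4741 community, carrying four plasmids that each restored one auxotrophy and encoded a distinct fluorescent protein, was grown 24 h in minimal SM medium in 384-well plates holding library drugs at 10 µM final. Cells were paraformaldehyde-fixed and imaged by automated confocal microscopy, with single-auxotroph fluorescent strains used for thresholds and autofluorescence correction.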
# [3] = system: Saccharomyces cerevisiae BY4741 SeMeCo community; assay: z-score of subpopulation abundance vs DMSO median, subpopulation auxotrophic for M; higher = larger share of this subpopulation than in DMSO controls; conditions: 10 µM; 24 h; SM minimal medium; subpopulation (auxotrophy): M
# Procedure, shortened: as §1
# [4] = system: Saccharomyces cerevisiae BY4741 SeMeCo community; assay: z-score of subpopulation abundance vs DMSO median, subpopulation auxotrophic for L; higher = larger share of this subpopulation than in DMSO controls; conditions: 10 µM; 24 h; SM minimal medium; subpopulation (auxotrophy): L
# Procedure, shortened: as §1
# [5] = system: Saccharomyces cerevisiae BY4741 SeMeCo community; assay: z-score of subpopulation abundance vs DMSO median, subpopulation auxotrophic for U; higher = larger share of this subpopulation than in DMSO controls; conditions: 10 µM; 24 h; SM minimal medium; subpopulation (auxotrophy): U
# Procedure, shortened: as §1
# [6] = system: Saccharomyces cerevisiae BY4741 SeMeCo community; assay: z-score of subpopulation abundance vs DMSO median, subpopulation auxotrophic for H; higher = larger share of this subpopulation than in DMSO controls; conditions: 10 µM; 24 h; SM minimal medium; subpopulation (auxotrophy): H
# Procedure, shortened: as §1
# [7] = system: Saccharomyces cerevisiae BY4741 SeMeCo community; assay: z-score of subpopulation abundance vs DMSO median, subpopulation auxotrophic for LU; higher = larger share of this subpopulation than in DMSO controls; conditions: 10 µM; 24 h; SM minimal medium; subpopulation (auxotrophy): LU
# Procedure, shortened: as §1
# [8] = system: Saccharomyces cerevisiae BY4741 SeMeCo community; assay: z-score of subpopulation abundance vs DMSO median, subpopulation auxotrophic for LM; higher = larger share of this subpopulation than in DMSO controls; conditions: 10 µM; 24 h; SM minimal medium; subpopulation (auxotrophy): LM
# Procedure, shortened: as §1
# [9] = system: Saccharomyces cerevisiae BY4741 SeMeCo community; assay: z-score of subpopulation abundance vs DMSO median, subpopulation auxotrophic for HM; higher = larger share of this subpopulation than in DMSO controls; conditions: 10 µM; 24 h; SM minimal medium; subpopulation (auxotrophy): HM
# Procedure, shortened: as §1
# [10] = system: Saccharomyces cerevisiae BY4741 SeMeCo community; assay: z-score of subpopulation abundance vs DMSO median, subpopulation auxotrophic for HU; higher = larger share of this subpopulation than in DMSO controls; conditions: 10 µM; 24 h; SM minimal medium; subpopulation (auxotrophy): HU
# Procedure, shortened: as §1
# [11] = system: Saccharomyces cerevisiae BY4741 SeMeCo community; assay: z-score of subpopulation abundance vs DMSO median, subpopulation auxotrophic for UM; higher = larger share of this subpopulation than in DMSO controls; conditions: 10 µM; 24 h; SM minimal medium; subpopulation (auxotrophy): UM
# Procedure, shortened: as §1
# [12] = system: Saccharomyces cerevisiae BY4741 SeMeCo community; assay: z-score of subpopulation abundance vs DMSO median, subpopulation auxotrophic for HL; higher = larger share of this subpopulation than in DMSO controls; conditions: 10 µM; 24 h; SM minimal medium; subpopulation (auxotrophy): HL
# Procedure, shortened: as §1
# [13] = system: Saccharomyces cerevisiae BY4741 SeMeCo community; assay: z-score of subpopulation abundance vs DMSO median, subpopulation auxotrophic for HLU; higher = larger share of this subpopulation than in DMSO controls; conditions: 10 µM; 24 h; SM minimal medium; subpopulation (auxotrophy): HLU
# Procedure, shortened: as §1
# [14] = system: Saccharomyces cerevisiae BY4741 SeMeCo community; assay: z-score of subpopulation abundance vs DMSO median, subpopulation auxotrophic for HLM; higher = larger share of this subpopulation than in DMSO controls; conditions: 10 µM; 24 h; SM minimal medium; subpopulation (auxotrophy): HLM
# Procedure, shortened: as §1
# [15] = system: Saccharomyces cerevisiae BY4741 SeMeCo community; assay: z-score of subpopulation abundance vs DMSO median, subpopulation auxotrophic for LUM; higher = larger share of this subpopulation than in DMSO controls; conditions: 10 µM; 24 h; SM minimal medium; subpopulation (auxotrophy): LUM
# Procedure, shortened: as §1
# [16] = system: Saccharomyces cerevisiae BY4741 SeMeCo community; assay: z-score of subpopulation abundance vs DMSO median, subpopulation auxotrophic for HLUM; higher = larger share of this subpopulation than in DMSO controls; conditions: 10 µM; 24 h; SM minimal medium; subpopulation (auxotrophy): HLUM
# Procedure, shortened: as §1
SMILES,mean cell size [1],z-score of prototroph abundance [2],z-score of subpopulation abundance [3],z-score of subpopulation abundance [4],z-score of subpopulation abundance [5],z-score of subpopulation abundance [6],z-score of subpopulation abundance [7],z-score of subpopulation abundance [8],z-score of subpopulation abundance [9],z-score of subpopulation abundance [10],z-score of subpopulation abundance [11],z-score of subpopulation abundance [12],z-score of subpopulation abundance [13],z-score of subpopulation abundance [14],z-score of subpopulation abundance [15],z-score of subpopulation abundance [16]
COc1ccc(C2CNC(=O)C2)cc1OC1CCCC1 (configuration not stated) [Rolipram],12.4 ± 0.3,0.66,0.33,-0.37,-0.09,-0.68,-0.29,0.28,-0.73,-0.85,-0.35,-0.38,-0.57,-1.22,-0.59,-0.71
CNCCCN1c2ccccc2CCc2ccccc21 [Desipramine Hydrochloride],12.2 ± 0.14,,1.14,0.26,-0.08,,-0.28,0.26,0.82,-0.04,-0.43,0.02,-0.62,-0.1,,-0.78
Nc1nc2[nH]cc(CCc3ccc(C(=O)N[C@@H](CCC(=O)O)C(=O)O)cc3)c2c(=O)[nH]1 [Pemetrexed],14.85 ± 0.13,3.89,-9.06,1.61,-1.55,,0.04,-3.17,-4.62,2.15,-7.46,2.81,4.74,0.42,-3.17,
CC(C(=O)O)c1ccc2c(c1)CC(=O)c1ccccc1S2 (configuration not stated) [Zaltoprofen],12.82 ± 0.12,0.63,1.11,-0.47,0.2,0.04,-0.2,-0.57,0.46,-0.7,-1.01,-0.14,-0.03,0.64,-0.71,-0.59
N[C@@H](C(=O)N[C@@H]1C(=O)N2C(C(=O)O)=C(Cl)CS[C@H]12)c1ccccc1 [Cefaclor],12.45 ± 0.095,-0.66,0.46,0.23,,0.49,0.23,0.52,0.64,0.41,0.24,-0.05,-0.22,0.3,0.65,0.66
CCCCNC(=O)NS(=O)(=O)c1ccc(C)cc1 [Tolbutamide],12.5 ± 0.33,0.43,-0.57,-0.55,0.61,-0.84,-1.03,-0.86,-0.14,-0.31,-0.16,-0.54,-0.37,-0.11,-1,0.19
C[C@@H](O)[C@H]1C(=O)N2C(C(=O)O)=C(S[C@@H]3CN[C@H](C(=O)Nc4cccc(C(=O)O)c4)C3)[C@H](C)[C@H]12 [Ertapenem sodium],11.9 ± 0.17,,0.04,-0.78,-0.15,0.48,-0.01,-0.04,-0.22,-0.53,0.16,0.1,-1.03,-0.62,-0.18,-0.21
Nc1ccc(S(=O)(=O)Nc2ccnn2-c2ccccc2)cc1 [Sulfaphenazole],12.54 ± 0.079,0.15,0.25,0.58,0.18,-0.07,-0.02,-0.2,-0.42,-0.47,0,-0.02,-0.27,-0.29,-0.28,
COc1ccc2cc([C@H](C)C(=O)O)ccc2c1 [Naproxen Sodium],12.84 ± 0.07,1.33,0.17,0.02,-1.01,-0.42,-0.46,-0.16,-0.61,-1.5,-2.49,0.47,0,0.18,,-0.52
COc1cc(C(C)=O)ccc1OCCCN1CCC(c2noc3cc(F)ccc23)CC1 [Iloperidone],12.4 ± 0.16,-0.06,0.33,0.2,,0.05,-0.41,,,,-0.39,,-1.31,0.44,0.9,
CCCCCCCCc1ccc(CCC(N)(CO)CO)cc1 [Fingolimod],12.1 ± 0.37,2.04,-1.67,-1.22,-1.09,-0.65,-0.72,,,-0.71,-1.44,-1.71,-1.65,-1.02,-1.47,
CC1=C(C(=O)OC(C)C)C(c2cccc([N+](=O)[O-])c2)C(C(=O)OC2CN(C(c3ccccc3)c3ccccc3)C2)=C(N)N1 (configuration not stated) [Azelnidipine],12.5 ± 0.34,-0.48,-0.27,-0.9,0.39,0.22,0.86,-0.63,0.77,1.39,0.01,-0.34,-0.12,0.09,0.01,-0.49
C[C@]12CC[C@@H]3c4ccc(OC(=O)c5ccccc5)cc4CC[C@H]3[C@@H]1CC[C@@H]2O [Estradiol Benzoate],12.4 ± 0.25,-0.27,0.35,0.05,,,-0.68,0.31,,-0.12,0.15,-0.31,-0.51,-0.6,0.37,-0.15
